High-throughput results from PubChem BioAssay.
LEDGF integ inh: blocks HIV-1 LEDGF/p75-dependent DNA integration. inhibition, % at 3.7 µM. AID 743269. TR-FRET IN-LEDGF/p75 DNA integration, Eu/Cy5. 370,000 compounds, 0.64% hits;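 active means inhibition above the screen-wide mean plus 3 SD, cut at about 13% in these data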;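 further: signal is the Cy5 over europium emission ratio at 671 and 618 nm; 0% = plate median of compound wells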
MBD2 inh: blocks human MBD2 binding to methylated DNA; Q9UBB5; TR-FRET, MBD2 binding to methylated oligonucleotide; inhibition, % at 4.4 µM; 370,000 compounds, 0.31% hits; in the data active means inhibition above about 13%
Rin1 Abl inh: blocks binding of human Rin1 to Abl | 360,000 compounds, 0.4% hits | inhibition, % at 7.35 µM | TR-FRET Rin1/Abl binding, biochemical; in the data active means inhibition above about 5%, passing the limit was not always enough
UHRF1 MBD2 ctr: blocks human UHRF1 binding to methylated DNA | AID 687016 | Q96T88 | UHRF1 binding to methylated oligo, TR-FRET | inhibition, % at 4.4 µM | 370,000 compounds, 0.75% hits; in the data active means inhibition above about 21%;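 further: UHRF1 SRA domain binding a hemimethylated CpG hairpin DNA probe; 0% = median of test compound wells and 100% = reference inhibitor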
TCR-CD3 inh: inhibitors of human TCR-CD3 interaction; TAMRA-labeled TCR probe fluorescence, biochemical; inhibition, % at 9.4 µM; 360,000 compounds, 0.37% hits;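 further: recombinant mutant TCR 2C K166C tagged with TAMRA read by polarization; 0% = receptor in buffer alone and 100% = receptor with positive control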
BSA probe FL: counter-screen for TCR-CD3 interaction inhibitors: BSA probe. shares compounds with TCR-CD3 inh. TAMRA-labeled BSA probe fluorescence counterscreen. inhibition, % at 9.4 µM. AID 652035. 1,200 compounds, 10% hits; in the data active means inhibition above about 23%;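 further: 0% = buffer low control and 100% = reference high control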
TCR-CD3 conf: confirmation of human TCR-CD3 interaction inhibitors; shares compounds with TCR-CD3 inh; TAMRA-labeled TCR probe fluorescence binding assay; inhibition, % at 9.4 µM; 1,200 compounds, 48% hits
* = called active by the depositor; nt = not tested or not shown. Hits are enriched below; roughly 2% of the tested compounds scored in any of these assays. Unless noted, no stated cut-off is given here; in the data, active means inhibition above about 19%; inactive means the rest.

SMILES	LEDGF integ inh	MBD2 inh	Rin1 Abl inh	UHRF1 MBD2 ctr	TCR-CD3 inh	BSA probe FL	TCR-CD3 conf
C[C@@H]1CN([C@H](C)CO)C(=O)c2cc(NC(=O)Nc3ccc(C(F)(F)F)cc3)ccc2O[C@H]1CN(C)Cc1ccc(Cl)c(Cl)c1	1.3	0.0	-2.3	-0.3	27.2*	23.6*	45.7*
CC1=CC(=C2N=C(c3ccccc3)OC2=O)C=C(C)O1	-3.5	1.0	-5.4	3.4	-1.9	nt	nt
CCCC(=O)NNC(=O)c1c(O)c2ccccc2[nH]c1=O	3.9	4.9	-1.0	0.4	33.9*	-2.5	28.3*
N#CC(C#N)=C1C=C2C=C(N3CCCCCC3)CCC2CC1 (stereo not drawn)	-7.8	-50.2	-56.7	-235.7	29.2*	20.3	13.6
Cc1ccc(C(=O)NNC(=O)c2cc3ccccc3cc2O)cc1	-5.3	-7.5	-5.1	-3.2	24.1*	0.8	25.1*
Cc1ccc(-n2nc3c(c2NC(=O)c2ccc4c(c2)OCO4)CS(=O)C3)c(C)c1 (stereo not drawn)	5.3	-0.3	-0.4	-4.1	-0.9	nt	nt
Oc1cc2c(cc1O)[C@H]1c3ccc(O)c(O)c3OC[C@@]1(O)C2	82.7*	3.8	31.4*	6.2	128.5*	65.1*	115.5*
Cc1ccc2[nH]c(O)c(N=NC(=O)c3ccc(NS(=O)(=O)c4cccs4)cc3)c2c1	-0.7	-8.2	-3.0	-3.6	7.6	nt	nt
Cc1ccc(NC(=O)COC(=O)c2csc3c2CCC(C)C3)cc1S(=O)(=O)N1CCCCC1 (stereo not drawn)	-0.5	-3.6	-3.5	-2.6	18.9*	5.4	3.0
O=C(NNC(=O)c1cc2ccccc2cc1O)Nc1ccc(Br)cc1	-3.0	1.2	-3.3	-0.8	22.9*	-10.8	21.6*
COCCCC1CCN(C(=O)C2CCC(=O)N(Cc3cccc(F)c3)C2)CC1 (stereo not drawn)	1.4	-2.9	3.4	-1.4	-2.8	nt	nt
O=C1c2cccc3c(O)ccc(c23)C(=O)N1c1ccc(Cl)cc1	5.2	-21.6	-8.2	-32.9	32.5*	26.2*	20.5*
COC(=O)c1cccc(/C=N/NC(N)=S)c1O	4.6	-5.2	-4.1	-4.7	33.8*	-24.7	3.9
CC(C)COCc1ccc(O)c2ncccc12	-2.1	-2.0	5.8	13.9	4.7	nt	nt
O=C1NN=COc2ccccc21	4.9	0.9	6.1	1.9	21.1*	-12.2	11.2
FC(F)Sc1ccc(NC(=S)NC2CCCCC2)cc1	5.3	-4.8	-2.1	-5.2	1.7	nt	nt
O=C(c1ccc2nc(-c3ccco3)c(-c3ccco3)nc2c1)N1CCN(c2ncccn2)CC1	34.0*	4.0	3.2	11.9	29.3*	-0.9	24.8*
COc1cccc(C(=O)COC(=O)c2cccs2)c1	0.4	1.7	1.6	-1.3	-1.3	nt	nt
O=C(N/N=C/c1cc([N+](=O)[O-])ccc1O)c1c[nH]c2ccccc12	-1.6	-0.7	0.7	-1.0	20.9*	-6.2	13.6
CC1(C(=O)NS(=O)(=O)c2cccc(C#N)c2)CCN1C(=O)c1ccco1 (stereo not drawn)	0.5	-2.2	0.1	12.8	-10.7	nt	nt
COc1ccc(NC(=O)NNC(=O)c2cc3ccccc3cc2O)cc1	-13.4	2.5	-1.4	0.9	24.7*	-8.1	22.1*
CCC(C)NC(=O)c1cc2cc3ccc(OC)cc3nc2s1 (stereo not drawn)	5.5	-7.7	-5.1	-3.2	-6.1	nt	nt
CC[C@]12c3[nH]c4ccc(Cl)cc4c3CCN1C(=O)[C@@H](CC(=O)NCc1cccc(C(F)(F)F)c1)C[C@@H]2C(=O)N1CCN(C(=O)c2ccco2)CC1	-3.5	-2.9	3.6	12.7	-3.4	nt	nt
O=C(NC1CCCC1)c1nc(-c2ccco2)oc1-c1ccccc1	7.6	-2.3	nt	-2.0	-7.4	nt	nt
